The values below come from PMC9911399, “Two distinct binding modes provide the RNA-binding protein RbFox with extraordinary sequence specificity”.

T1: RBFOX1 RRM (Homo sapiens, UniProt Q9NWB1 109-208)
T1 sequence: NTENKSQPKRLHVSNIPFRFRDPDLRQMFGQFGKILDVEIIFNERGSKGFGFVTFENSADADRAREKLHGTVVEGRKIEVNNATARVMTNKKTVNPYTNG

B1: CUGUGUG (DNA:RNA)
RNA: GGGAGACCGGAAUUCAGAUUGUCCCUGUGUGUUAAAUCCCGUCGUAGCCACCA
DNA 1: CAATCTGAATTCCGGTCTCCC
DNA 2: TGGTGGCTACGACGGGATT
B2: ACUCAGC (DNA:RNA)
RNA: GGGAGACCGGAAUUCAGAUUGUCCACUCAGCUUAAAUCCCGUCGUAGCCACCA
DNA 1: CAATCTGAATTCCGGTCTCCC
DNA 2: TGGTGGCTACGACGGGATT
B3: GUAGGCC (DNA:RNA)
RNA: B1 RNA with C25G, G27A, U28G, U30C, G31C
DNA 1: CAATCTGAATTCCGGTCTCCC
DNA 2: TGGTGGCTACGACGGGATT
B4: UAAAGUG (DNA:RNA)
RNA: B1 RNA with C25U, U26A, G27A, U28A
DNA 1: CAATCTGAATTCCGGTCTCCC
DNA 2: TGGTGGCTACGACGGGATT
B5: CACUAAU (DNA:RNA)
RNA: B1 RNA with U26A, G27C, G29A, U30A, G31U
DNA 1: CAATCTGAATTCCGGTCTCCC
DNA 2: TGGTGGCTACGACGGGATT
B6: UACCGCC (DNA:RNA)
RNA: B2 RNA with A25U, C26A, U27C, A29G, G30C
DNA 1: CAATCTGAATTCCGGTCTCCC
DNA 2: TGGTGGCTACGACGGGATT
B7: AAUUCUA (DNA:RNA)
RNA: B2 RNA with C26A, C28U, A29C, G30U, C31A
DNA 1: CAATCTGAATTCCGGTCTCCC
DNA 2: TGGTGGCTACGACGGGATT
B8: UGCAUCA (DNA:RNA)
RNA: GGGAGACCGGAAUUCAGAUUGUCCUGCAUCAUUAAAUCCCGUCGUAGCCACCA
DNA 1: CAATCTGAATTCCGGTCTCCC
DNA 2: TGGTGGCTACGACGGGATT
B9: UGCAUCC (DNA:RNA)
RNA: B8 RNA with A31C
DNA 1: CAATCTGAATTCCGGTCTCCC
DNA 2: TGGTGGCTACGACGGGATT
B10: UGCAUCG (DNA:RNA)
RNA: B8 RNA with A31G
DNA 1: CAATCTGAATTCCGGTCTCCC
DNA 2: TGGTGGCTACGACGGGATT
B11: AGGGCCC (DNA:RNA)
RNA: B2 RNA with C26G, U27G, C28G, A29C, G30C
DNA 1: CAATCTGAATTCCGGTCTCCC
DNA 2: TGGTGGCTACGACGGGATT
B12: GUGAUCC (DNA:RNA)
RNA: B8 RNA with U25G, G26U, C27G, A31C
DNA 1: CAATCTGAATTCCGGTCTCCC
DNA 2: TGGTGGCTACGACGGGATT
B13: AGGGUCU (DNA:RNA)
RNA: B8 RNA with U25A, C27G, A28G, A31U
DNA 1: CAATCTGAATTCCGGTCTCCC
DNA 2: TGGTGGCTACGACGGGATT
B14: GCUUAAA (DNA:RNA)
RNA: B2 RNA with A25G, C28U, G30A, C31A
DNA 1: CAATCTGAATTCCGGTCTCCC
DNA 2: TGGTGGCTACGACGGGATT
B15: CCGCUUG (DNA:RNA)
RNA: B1 RNA with U26C, U28C, G29U
DNA 1: CAATCTGAATTCCGGTCTCCC
DNA 2: TGGTGGCTACGACGGGATT
B16: GUCCGCU (DNA:RNA)
RNA: B1 RNA with C25G, G27C, U28C, U30C, G31U
DNA 1: CAATCTGAATTCCGGTCTCCC
DNA 2: TGGTGGCTACGACGGGATT
B17: CGCUUGC (DNA:RNA)
RNA: B8 RNA with U25C, A28U, C30G, A31C
DNA 1: CAATCTGAATTCCGGTCTCCC
DNA 2: TGGTGGCTACGACGGGATT
B18: CGUUGCA (DNA:RNA)
RNA: B1 RNA with U26G, G27U, U30C, G31A
DNA 1: CAATCTGAATTCCGGTCTCCC
DNA 2: TGGTGGCTACGACGGGATT
B19: GCUUUGC (DNA:RNA)
RNA: B2 RNA with A25G, C28U, A29U
DNA 1: CAATCTGAATTCCGGTCTCCC
DNA 2: TGGTGGCTACGACGGGATT
B20: GCUUGCU (DNA:RNA)
RNA: B2 RNA with A25G, C28U, A29G, G30C, C31U
DNA 1: CAATCTGAATTCCGGTCTCCC
DNA 2: TGGTGGCTACGACGGGATT
B21: GCUUGCA (DNA:RNA)
RNA: B2 RNA with A25G, C28U, A29G, G30C, C31A
DNA 1: CAATCTGAATTCCGGTCTCCC
DNA 2: TGGTGGCTACGACGGGATT
B22: GCUUGCG (DNA:RNA)
RNA: B1 RNA with C25G, U26C, G27U, U30C
DNA 1: CAATCTGAATTCCGGTCTCCC
DNA 2: TGGTGGCTACGACGGGATT
B23: UAAGGUC (DNA:RNA)
RNA: B1 RNA with C25U, U26A, G27A, U28G, G31C
DNA 1: CAATCTGAATTCCGGTCTCCC
DNA 2: TGGTGGCTACGACGGGATT
B24: UACUCGA (DNA:RNA)
RNA: B8 RNA with G26A, A28U, U29C, C30G
DNA 1: CAATCTGAATTCCGGTCTCCC
DNA 2: TGGTGGCTACGACGGGATT
B25: AUACUGG (DNA:RNA)
RNA: B2 RNA with C26U, U27A, A29U, C31G
DNA 1: CAATCTGAATTCCGGTCTCCC
DNA 2: TGGTGGCTACGACGGGATT
B26: GUUACCU (DNA:RNA)
RNA: B8 RNA with U25G, G26U, C27U, U29C, A31U
DNA 1: CAATCTGAATTCCGGTCTCCC
DNA 2: TGGTGGCTACGACGGGATT
B27: CCCUACU (DNA:RNA)
RNA: B2 RNA with A25C, U27C, C28U, G30C, C31U
DNA 1: CAATCTGAATTCCGGTCTCCC
DNA 2: TGGTGGCTACGACGGGATT
B28: UGGGACC (DNA:RNA)
RNA: B8 RNA with C27G, A28G, U29A, A31C
DNA 1: CAATCTGAATTCCGGTCTCCC
DNA 2: TGGTGGCTACGACGGGATT
B29: CUGGUCC (DNA:RNA)
RNA: B1 RNA with U28G, G29U, U30C, G31C
DNA 1: CAATCTGAATTCCGGTCTCCC
DNA 2: TGGTGGCTACGACGGGATT
B30: UGGGUCA (DNA:RNA)
RNA: B8 RNA with C27G, A28G
DNA 1: CAATCTGAATTCCGGTCTCCC
DNA 2: TGGTGGCTACGACGGGATT
B31: UGGGUCC (DNA:RNA)
RNA: B8 RNA with C27G, A28G, A31C
DNA 1: CAATCTGAATTCCGGTCTCCC
DNA 2: TGGTGGCTACGACGGGATT
B32: UGGGUCG (DNA:RNA)
RNA: B8 RNA with C27G, A28G, A31G
DNA 1: CAATCTGAATTCCGGTCTCCC
DNA 2: TGGTGGCTACGACGGGATT
B33: UGGUCCG (DNA:RNA)
RNA: B1 RNA with C25U, U26G, G29C, U30C
DNA 1: CAATCTGAATTCCGGTCTCCC
DNA 2: TGGTGGCTACGACGGGATT

Where a chain is given by its changes, count along the chain named. In all, about 16,000 sequences were measured (“ka relative to ugcaugu”: median about 0.0091, highest 2% from about 0.032 on). This is one part of a sample in which the highest values are shown more often than they occur.

In this assay the target is T1, RBFOX1 RRM. Put plainly: EMSA; HiTS-Eq, 1 nM pool, 10 min; buffer printed only for the single-RNA assays: 10 mM Tris pH 7.5, 150 mM NaCl, 3.4 mM EDTA, 0.001% NP-40, 30 C. As to conditions: tags: His6 N-terminal (pET28a); label: 5' 32P. The method in brief: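 Relative association constants, normalised to the cognate motif, were derived by comparing read counts of each RNA species with those of the control reaction. The RNA sequenced was the free fraction, separated by 8% native PAGE after a 10 min equilibration in 50 µL of 1 nM 5′-radiolabelled RNA (7 randomized nucleotides) with increasing concentrations of purified wild-type or mutant RbFox RRM.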
In the case of B1, the binding signal was 0.027 KA relative to UGCAUGU.

In the case of B2, the binding signal was 0.00534 KA relative to UGCAUGU.

Consider B3, for which the binding signal is 0.00837 KA relative to UGCAUGU.

Regarding B4, the binding signal is 0.00935 KA relative to UGCAUGU.

As to B5, the binding signal was 0.00175 KA relative to UGCAUGU.

With B6, the binding signal is 0.00921 KA relative to UGCAUGU.

Regarding B7, the binding signal is 0.00109 KA relative to UGCAUGU.

With B8, the binding signal is 0.0118 KA relative to UGCAUGU.

As for B9, the binding signal is 0.0337 KA relative to UGCAUGU.

Turning to B10, the binding signal is 0.0295 KA relative to UGCAUGU.

As for B11, the binding signal is 0.0184 KA relative to UGCAUGU.

Consider B12, for which the binding signal was 0.0187 KA relative to UGCAUGU.

B13: the binding signal was 0.0254 KA relative to UGCAUGU.

For the molecule B14, the binding signal was 0.00504 KA relative to UGCAUGU.

In the case of B15, the binding signal is 0.0253 KA relative to UGCAUGU.

Consider B16, for which the binding signal is 0.0113 KA relative to UGCAUGU.

Regarding B17, the binding signal is 0.032 KA relative to UGCAUGU.

As to B18, the binding signal is 0.0228 KA relative to UGCAUGU.

Consider B19, for which the binding signal was 0.0232 KA relative to UGCAUGU.

In the case of B20, the binding signal is 0.0354 KA relative to UGCAUGU.

With B21, the binding signal is 0.0329 KA relative to UGCAUGU.

With B22, the binding signal is 0.0193 KA relative to UGCAUGU.

As to B23, the binding signal is 0.0168 KA relative to UGCAUGU.

On to B24, for which the binding signal is 0.0112 KA relative to UGCAUGU.

Consider B25, for which the binding signal is 0.00795 KA relative to UGCAUGU.

B26: the binding signal is 0.00787 KA relative to UGCAUGU.

Regarding B27, the binding signal is 0.00609 KA relative to UGCAUGU.

Turning to B28, the binding signal was 0.0142 KA relative to UGCAUGU.

Take B29: the binding signal is 0.0227 KA relative to UGCAUGU.

With B30, the binding signal was 0.0232 KA relative to UGCAUGU.

For B31, the binding signal was 0.0332 KA relative to UGCAUGU.

B32: the binding signal was 0.0407 KA relative to UGCAUGU.

Turning to B33, the binding signal was 0.017 KA relative to UGCAUGU.
